CYP2C9 act: human CYP2C9 activators, primary screen, biochemical, luminescence | Cytochrome P450 2C9 (Homo sapiens), P11712 | activation factor at 5 µM | 96,000 tested, 1.4% active | recombinant CYP2C9, luciferin-H conversion; stronger effect = higher value; factor 1 = untreated enzyme, 0 = blocked;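 active means activation factor of 2 or more for CYP2C9 at a 5 µM dose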;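 further: 0 = sulfaphenazole-blocked wells and 1 = vehicle-only wells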
Target sequence (P11712 whole entry, looked up): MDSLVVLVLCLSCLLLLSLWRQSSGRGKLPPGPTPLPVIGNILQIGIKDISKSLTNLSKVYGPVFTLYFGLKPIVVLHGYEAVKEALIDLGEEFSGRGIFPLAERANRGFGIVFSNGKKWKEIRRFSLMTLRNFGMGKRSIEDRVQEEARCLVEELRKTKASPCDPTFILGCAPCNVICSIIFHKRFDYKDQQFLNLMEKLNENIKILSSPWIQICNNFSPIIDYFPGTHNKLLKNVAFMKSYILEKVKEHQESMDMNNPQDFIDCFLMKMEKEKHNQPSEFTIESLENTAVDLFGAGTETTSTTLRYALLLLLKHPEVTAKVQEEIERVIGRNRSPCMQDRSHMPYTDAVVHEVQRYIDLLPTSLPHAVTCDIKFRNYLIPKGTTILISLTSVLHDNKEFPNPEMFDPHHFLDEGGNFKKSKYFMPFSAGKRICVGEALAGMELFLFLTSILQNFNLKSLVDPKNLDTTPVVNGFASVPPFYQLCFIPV
PostGolgi yeast: phenotypic screen on post-Golgi transport, primary screen. post-Golgi transport phenotypic cell assay. inhibition, % at 10 µM. 98,000 tested, 0.9% active. AID 739, 2007;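 further: yeast cells grown in 1536-well plates; yeast grown about 18 h at 30C before absorbance read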
CYP2C19 activ: human CYP2C19 activators, primary screen, biochemical, luminescence. Cytochrome P450 2C19 (Homo sapiens), P33261. recombinant CYP2C19, luciferin-H EGE luminescence; stronger effect = higher value; 0 = fully inhibited enzyme, 1 = untreated enzyme. activation factor at 5 µM. 96,000 tested, under 10 active;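 active means activation factor of at least 2 at 5 µM in the primary screen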;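 further: 0 = wells with 2.5 mM tranylcypromine and 1 = vehicle-only wells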
PostGolgi ctrl: growth inhibition of yeast control strain, primary screen, counter-screen for post-Golgi transport modulator project; efflux-deficient yeast background strain, growth absorbance A615, 16 h; inhibition, % at 10 µM; 98,000 tested, 5% active; AID 738, 2007
CYP2C19 inhib: blockers of cytochrome P450 2C19 activity – biochemical, luminescence, ADME assay, primary screen; AID 778, 2007; CYP2C19 Supersomes, luciferin-H EGE luminescence, 30 min; P33261; inhibition, % at 5 µM; 96,000 tested, 21% active;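 active means CYP2C19 inhibition above a set limit at 5 µM in the primary screen, cut at about 50% in these data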;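 further: plate controls were negative control wells for no effect and 2.5 mM tranylcypromine positive control for full effect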
CYP2C9 inhib: blockers of cytochrome P450 2C9 activity – biochemical, luminescence, ADME assay, primary screen; inhibition, % at 5 µM; CYP2C9 Supersomes, luciferin-H conversion; 96,000 tested, 20% active; P11712;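 active means blocking of liver enzyme CYP2C9 beyond about 50% at 5 µM, limit read from the data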
Numbers without * were called inactive; . = no result given. Compounds with a hit are over-represented: about 32% of the library has one in this group of screens. Unless noted, no stated cut-off is given here; in the data, active means inhibition above about 30%; inactive means the rest.

SMILES | CYP2C9 act | PostGolgi yeast | CYP2C19 activ | PostGolgi ctrl | CYP2C19 inhib | CYP2C9 inhib
O=C(Nc1nnc(COc2ccc(Cl)cc2)s1)c1cccs1 | 0.5 | -1 | 0.8 | 2 | 22 | 55*
CCc1cc(=O)oc2cc(OC(C)C(=O)O)c(Cl)cc12 (stereo not drawn) | 0.8 | 3 | 1.1 | -5 | -12 | 21
CNc1nc(SC)nc2ccsc12 | 2.3* | -11 | 0.6 | 9 | 37 | -130
Cc1ccccc1N1C(=O)C(Cl)=C(N2CCN(c3ccccc3)CC2)C1=O | 0.8 | -1 | 0.8 | 38* | 16 | 17
O=C(Cn1nc(C(F)(F)F)c2c1CCCC2)NCCN1CCOCC1 | 0.7 | -6 | 0.4 | -3 | 64* | 27
CCOCC(=O)Nc1ccc(S(=O)(=O)NCCc2ccccc2)cc1 | 0.7 | -1 | 0.4 | 19 | 60* | 30
Cc1ccccc1NC(=O)CSc1nnc(Cc2cccn2C)n1-c1ccc(F)cc1 | 0.9 | -2 | 1 | 19 | 2 | 14
CCCCNC(=O)n1c(=O)oc2ccc(Cl)cc21 | 0.8 | 0 | 0.8 | -1 | 17 | 19
Cc1ccc(CSCC(=O)N2CCOCC2)cc1 | 1.2 | -2 | 0.3 | 4 | 75* | -15
Cc1cc(C)cc(N(CC(=O)NCC2CCCO2)C(=O)CCC(=O)Nc2cc(C)on2)c1 (stereo not drawn) | 0.7 | 22 | 0.9 | 22 | 8 | 26
CCC12CC3CC(C1)CC(C(=O)O)(C3)C2 | 1.1 | -1 | 1.1 | 18 | -10 | -6
COc1ccc(CNC(=O)Cc2csc(Nc3nc(=S)[nH]c4ccccc34)n2)cc1 | 0.1 | 0 | 0.3 | 19 | 66* | 86*
Cc1ccc(C(=O)CSc2nnc(CNc3ccc(C)cc3C)o2)cc1 | 1.1 | -2 | 1.1 | -7 | -14 | -12
CC(N1CCOC1=O)S(=O)(=O)c1ccccc1 (stereo not drawn) | 1 | 19 | 1 | 14 | -2 | -1
COc1ccccc1CNC(=O)C(CCSC)NS(=O)(=O)c1ccc2c(c1)oc(=O)n2C (stereo not drawn) | 1 | -3 | 0.1 | 10 | 91* | 4
Cc1ccc(/C=C/C2=NN(Cc3ccccc3Cl)C(=O)CC2)cc1 | 0.8 | -1 | 0.9 | 41* | 12 | 18
CCN(CC)CCNS(=O)(=O)c1ccc(OC)c(Br)c1 | 1.5 | 2 | 0.7 | 2 | 32 | -52
CCn1ncc(Cl)c1C(=O)Nc1ccncc1 | 0.1 | 1 | 0 | -12 | 96* | 93*
COc1ccc(C2Oc3ccccc3C3=C2C(c2cccs2)n2ncnc2N3)cc1 (stereo not drawn) | 0.3 | -14 | 0.8 | 19 | 22 | 67*
O=C(Nc1ncnc2c1CCC2)C12CC3CC(CC(C3)C1)C2 | 0.9 | 12 | 0.9 | 0 | 6 | 11
Cc1cc(C)c(S(=O)(=O)N(C)Cc2cnn(C)c2)c(C)c1 | 2* | -3 | 0.1 | 9 | 88* | -97
COC(=O)c1ccc(Oc2nc(Nc3ccccc3)nc(N(C)C)n2)cc1 | 0.5 | 7 | 0.6 | 5 | 36 | 52*
CC(=O)c1cccc(NS(=O)(=O)c2ccc(N/C=C\C(=O)c3ccc(C)cc3)cc2)c1 | 0.4 | -2 | 0.8 | 1 | 15 | 65*
O=C(CCCc1c[nH]c2ccccc12)N1CCN(S(=O)(=O)c2cccs2)CC1 | 1 | -3 | 0.9 | 22 | 9 | -1
O=C(NCCCO)c1nnc(Cc2c(F)cccc2Cl)o1 | 0.9 | 4 | 1.2 | 0 | -18 | 5
SMILES | CYP2C9 act | PostGolgi yeast | CYP2C19 activ | PostGolgi ctrl | CYP2C19 inhib | CYP2C9 inhib
COc1cccc(CNC(=O)C2CCN(S(=O)(=O)c3c(C)nn(C)c3C)CC2)c1 | 1.3 | 2 | 1 | 25 | 4 | -28
Cc1cccc(C(=O)N2CCN(c3ccc(C(F)(F)F)cn3)CC2)c1C | 0.6 | 0 | 0.3 | 22 | 74* | 39
Cc1cccc(C2(c3cccc(C)c3)OC(=O)c3ccccc32)c1 | 0.4 | 1 | 0.5 | 5 | 47 | 62*
CCOC(=O)c1c(C)[nH]c(C(=O)OCC(=O)Nc2cc(C)c(Cl)cc2OC)c1C | 0.9 | -1 | 0.9 | 0 | 6 | 12
CCOC(=O)c1cnc(SCc2nc(N)nc(Nc3ccccc3)n2)nc1N | 0.2 | 1 | 0.3 | 8 | 66* | 84*
CCOC(=O)N1CCC(Nc2nc3ccccc3nc2NS(=O)(=O)c2ccc(Cl)cc2)CC1 | 0.1 | 3 | 0.8 | 12 | 19 | 95*
COc1ccc(C2c3c(oc4ccc(C)cc4c3=O)C(=O)N2c2cc(C)ccn2)cc1OC (stereo not drawn) | 0.4 | 3 | 0.9 | 13 | 8 | 64*
CC1CCN(c2cc(N)c(Cl)cc2[N+](=O)[O-])CC1 | 0.7 | -6 | 0.7 | 38* | 26 | 34
O=C(O)CN1C(=O)Nc2ccc(Br)cc2C1c1ccccc1 (stereo not drawn) | 0.9 | -5 | 0.9 | 4 | 10 | 11
Cc1cc(C)nc(NC(=O)c2cnc3sccn3c2=O)n1 | 1.1 | -6 | 0.6 | 5 | 44 | -6
Cn1c(=O)n(CCCOc2ccc(Br)cc2)c2ccccc21 | 0.9 | -1 | 0.3 | 39* | 70* | 8
CCOC(=O)c1ccc(NC(=S)NC2CC(C)(C)NC(C)(C)C2)cc1 | 1.1 | 24 | 0.6 | -3 | 37 | -14
O=C(C1CCN(S(=O)(=O)c2ccc(F)cc2)CC1)N1CCOCC1 | 1.1 | 0 | 0.8 | -3 | 20 | -8
O=C(NCCOC(=O)c1ccc(Cl)cc1)c1cccnc1 | 0.8 | 20 | 0.8 | 9 | 23 | 19
Cc1cccc(OCCc2nnc(N)s2)c1C | 1.1 | 24 | 1 | 1 | -1 | -5
COc1ccc(OC)c2[nH]c(=O)c(CCNC(=O)CC(C)C)cc12 | 2.5* | 7 | 0.7 | 18 | 32 | -154
Cc1oc(-c2ccccc2)nc1Cn1cccc1C1=NC(c2ccccc2)CO1 (stereo not drawn) | 0.2 | -7 | 0.2 | 9 | 84* | 82*
COc1ccc(C2C(C(C)=O)=C(O)C(=O)N2CCN(C)C)cc1OC (stereo not drawn) | 1 | . | 1.1 | . | -13 | -5
Cc1cccc(C)c1OCC(O)Cn1c2ccccc2c2ccccc21 (stereo not drawn) | 0.2 | -6 | 0.5 | 50* | 49 | 75*
CCC(CC)C(=O)N1CCN(Cc2ccc3c(c2)OCO3)CC1 | 1.1 | -2 | 0.9 | -5 | 11 | -7
CC(C)CNC(=O)COc1ncnc2ccccc12 | 0.8 | 15 | 1 | -2 | -1 | 19
COc1cc(CNc2ccc3[nH]c(=O)[nH]c3c2)cc(Br)c1OCC(=O)NC(C)(C)C | 0.8 | -5 | 0.5 | 7 | 51* | 24
O=C(NCCN1CCOCC1)c1ccncc1 | 0.9 | 0 | 0.2 | 2 | 81* | 15
c1csc(-c2nn3c(C4COc5ccccc5O4)nnc3s2)c1 (stereo not drawn) | 0.5 | 11 | 0.4 | 1 | 58* | 51*

From PubChem BioAssay
